Out of some 310,000 compounds screened, about 1,400 (0.45%) were called active.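 Rule for the calls: active = B-score, a plate-corrected calcium signal, over three deviations above library mean, with baseline fluorescence within five deviations of library mean; inactive = the rest.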 The sample as a whole holds a higher share of actives than the screen did.
What follows are molecules tested against Regulator of G-protein signaling 4 (Homo sapiens) (UniProt P49798) (assay: RGS4 inhibitors, primary screen, cell-based, HEK293 M3R inducible RGS4, calcium flux (AID 463165;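 note: RGS4 expression induced by doxycycline in cells with stable M3 receptor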;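 for B-score: B-score is computed from the integrated fluorescence ratio over baseline after carbachol; higher B-score means a larger calcium signal and so more RGS4 inhibition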)). Settings: Fluo-4 calcium flux, at 10 µM, triggered by carbachol at its EC20; stronger effect = higher value.
Sequence of Regulator of G-protein signaling 4 (Homo sapiens) (P49798 whole entry, looked up): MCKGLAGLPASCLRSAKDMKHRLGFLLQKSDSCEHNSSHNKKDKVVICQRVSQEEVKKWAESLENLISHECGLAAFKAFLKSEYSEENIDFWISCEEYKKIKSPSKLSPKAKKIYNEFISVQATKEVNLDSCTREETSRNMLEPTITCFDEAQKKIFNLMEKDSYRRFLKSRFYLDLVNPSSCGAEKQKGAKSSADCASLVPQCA

SMILES | B-score
COCCNC(=O)C(OC(=O)c1cccs1)c1ccc(F)cc1 (stereo not drawn) | inactive
CCc1nn(CCCC(=O)NCc2ccc(C)cc2)c(=O)c2cc3occc3n12 | inactive
CCOc1cc2[nH]c(=S)n(Cc3ccc(C(=O)N4CCN(C)CC4)cc3)c(=O)c2cc1OCC | inactive
C#CCOc1ccc(/C=C2/C(=O)NN(c3ccccc3)C2=O)cc1OC | 7.25 (active)
Cc1cc(NC(=O)CSc2nc(C(C)C)nc3sc4c(c23)CCC(C)C4)no1 (stereo not drawn) | inactive
CCOCCCNC(=O)c1cc2c(=O)n3ccccc3nc2s1 | inactive
CC(C)(C)Oc1ccccc1Nc1nc(NCCO)nc(N2CCCC2)n1 | inactive
COC(=O)c1sccc1NN1C(=O)c2ccccc2C1=O | inactive
Oc1ccccc1/C=N/n1c(-c2cccs2)n[nH]c1=S | inactive
O=C(OCc1cc(Cl)ccc1OC(F)F)c1cccnc1 | inactive
CC(CC(=O)C1C(C)C=CCC1(C)C)NNC(N)=O (stereo not drawn) | inactive
CC(=O)C1C(c2cccc(Oc3ccccc3)c2)NC(=O)NC1(O)C(F)(F)F (stereo not drawn) | inactive
C=CCSc1nc2c(c(=O)[nH]1)C(C(C)C)C(C#N)=C(N)O2 (stereo not drawn) | 7.64 (active)
CCOC(=O)C1=NN(c2ccc(Cl)cc2)/C(=C/C2=NCCc3cc(OC)c(OC)cc32)S1 | 4.81 (active)
NC(=O)C1CCN(CC(O)CSc2ccc(F)cc2)CC1 (stereo not drawn) | inactive
Cc1nc(-c2ccc(Cl)cc2)sc1C(=O)CBr | inactive
CC(=O)Nc1ccc(-c2csc(NC=C3C(=O)OC(C)(C)OC3=O)n2)cc1 | inactive
CCOc1ccc(S(=O)(=O)Nc2nc3cc(OC)ccc3s2)cc1 | inactive
O=[N+]([O-])/C=C/c1ccc2c(ccn2Cc2ccccc2)c1 | 44.8 (active)
COc1ccc(C(=O)CSc2nc(C)cc(C)n2)cc1[N+](=O)[O-] | inactive
COc1cc2c(cc1OC)C(Nc1ccc(S(N)(=O)=O)cc1)=NC(C)(C)C2 | inactive
COc1ccc(Nc2ccc([N+](=O)[O-])cn2)cn1 | inactive
CCCCNC(=O)N(O)C1N(/N=C/c2ccc(N(C)C)cc2)C(=S)SC1(C)C (stereo not drawn) | inactive
CCC1(C(=O)c2ccccc2)C(c2cccc([N+](=O)[O-])c2)C1(C(=O)OC)C(=O)OC (stereo not drawn) | inactive

SMILES | B-score
O=C(/C=C/Sc1ncn[nH]1)c1ccc(Cl)cc1 | 12 (active)
COCCNC(=O)CSc1nc2c(n1-c1ccccc1)CCCC2 | inactive
CC1CCCCC1NC(=O)c1cc(=O)[nH]c2ccccc12 (stereo not drawn) | inactive
C[C@H](NC(=O)c1nc[nH]c1C(=O)NCC(=O)OC(C)(C)C)c1ccccc1 | 5.48 (active)
CCOC(=O)C1=C(CN2CCc3ccccc32)NC(=O)NC1c1ccc(Cl)cc1 (stereo not drawn) | inactive
COc1ccc(-c2csc(Cc3nc(O)cs3)n2)cc1 | inactive
CCOC(=O)c1ccc(NC(=O)c2cccnc2)cc1 | inactive
Cc1ccc(NC(=O)OCc2cncs2)cc1 | inactive
CC(C)=N/N=C1/NC(=O)C(Cc2ccccc2)S1 (stereo not drawn) | inactive
CNCC(O)c1ccc(O)c(O)c1 (stereo not drawn) | 6 (active)
Cc1ccc(-n2[nH]c(C)c(/C=N/NC(=O)c3cccc([N+](=O)[O-])c3)c2=O)cc1C | inactive
CC(=O)Nc1cccc(-c2nc3ccccc3s2)c1C | inactive
COc1cc(/C=C2/C(=O)NN(c3cccc(Cl)c3)C2=O)cc(Br)c1O | 5.61 (active)
c1ccc(C[C@H]2CNCCN2CCC23CC4CC(CC(C4)C2)C3)cc1 | 6.17 (active)
CN(C(=O)c1cccc([N+](=O)[O-])c1)c1ccccc1C(=O)NCc1ccccc1 | inactive
O=C(/C=C/c1ccc(Cl)cc1Cl)c1cccnc1 | inactive
COc1ccc(-c2nc3cc([N+](=O)[O-])ccc3o2)cc1OC | inactive
COc1cc(/C=C2/C(=O)ON=C2C)ccc1OCc1cccc(F)c1 | inactive
Nc1ccccc1SC(C[N+](=O)[O-])c1ccccc1 (stereo not drawn) | 7 (active)
CCOC(=O)CSc1nc(C)c(Oc2ccc(Cl)cc2Cl)c(=O)[nH]1 | inactive
O=C1NC(c2cccc(Cl)c2)Nc2ccccc21 (stereo not drawn) | inactive
Nc1ccccc1/C=N\N=C/c1ccccc1N | inactive
Cc1cc(C)nc(S/C=C/C(=O)c2ccccc2)n1 | 10.7 (active)
Cc1cccc(C(=O)NC(=S)N(C)C2CCCCC2)c1 | inactive

SMILES | B-score
N#Cc1ccc(/C=C2\CCn3c2nc2cc(C(=O)O)ccc2c3=O)cc1 | inactive
O=C1Nc2ccc(Br)cc2/C1=N/N=C/C1=C(N2CCOCC2)C(=C\c2ccccc2)/CC1 | 13.1 (active)
Cn1c(-c2ccco2)nc2cc3ccccc3cc21 | 8.29 (active)
O=C(Nc1cccc(Cl)c1)OCc1ccccn1 | inactive
CCOc1ccc(NC(=S)NC(=O)/C=C/c2ccc(OC)cc2)c([N+](=O)[O-])c1 | inactive
Cc1c(NC(=O)c2cccnc2)c(=O)n(-c2ccccc2)n1C | inactive
CC(CO)NCC12CC3CC(CC(C3)C1)C2 (stereo not drawn) | inactive
O=C(NCc1cccs1)c1ccc(CS(=O)Cc2ccccc2Cl)o1 (stereo not drawn) | inactive
Cn1c(N2CCOCC2)c(C=O)c2ccccc21 | inactive
CC(=O)c1nn(-c2cccc(C(F)(F)F)c2)c(=O)[nH]c1=O | inactive
Cc1cccc(C)c1-n1c(C)cc(/C=C2\C(=O)NN(c3ccccc3)C2=O)c1C | inactive
Cc1cccc(CN2CCN(Cc3cnn(-c4ccccc4F)c3)CC2CCO)n1 (stereo not drawn) | inactive
CN(C)c1ccc(/C=C/C(=O)c2ccc(O)cc2)cc1[N+](=O)[O-] | inactive
COc1cccc(Nc2nc(N)c([N+](=O)[O-])c(NCc3ccco3)n2)c1 | inactive
CCS(=O)(=O)c1cc([N+](=O)[O-])c(Sc2ccccc2N)s1 | inactive
Cc1ccsc1/C=N/n1c(=S)[nH]nc(C)c1=O | 5.78 (active)
COc1ccc(S(=O)(=O)Nc2ccc(O)c(Sc3nc4ccccc4s3)c2)cc1 | 5.99 (active)
CCCCC1S/C(=N/N=C/c2cccs2)NC1=O (stereo not drawn) | 6.28 (active)
Brc1ccc(-c2csc(N/N=C/c3cccnc3)n2)cc1 | 7.99 (active)
COC(=O)c1ccc(Nc2ncnc3sccc23)cc1 | inactive
C#CCOc1ccc(/C=C2/C(=O)ON=C2C)cc1OCC | 6.2 (active)
Nc1nc(NCC2CCCO2)nc(Nc2ccccc2F)c1[N+](=O)[O-] (stereo not drawn) | inactive
COCCc1nn2c(=O)cc(COC(=O)c3cc(OC)c(OC)c(OC)c3)nc2s1 | inactive
Clc1ccc(CN2CCN(/N=C/c3cccnc3)CC2)cc1 | inactive

SMILES | B-score
NC(=O)C1CCCN(CC(=O)N2CCN(c3ccccc3)CC2)C1 (stereo not drawn) | inactive
C/C(=N\NC(=O)CSc1nc2ccccc2c(=O)n1-c1ccccc1C)c1cccs1 | inactive
CNc1nccc(-c2ccc(Cl)cc2)c1C#N | inactive
Cc1nnc(SCC(=O)N2CCOCC2)[nH]c1=O | inactive
Cc1ccc(CSCC2Nc3ccc(C(=O)N4CCN(c5ccc(F)cc5)CC4)cc3NC2=O)cc1 (stereo not drawn) | inactive
CCOc1ccc(/C=N/NC(=O)CSc2ccccn2)cc1O | 4.74 (active)
CC1=NOC(=O)/C1=C\c1ccccc1 | inactive
CCCCN(C(=O)/C=C/c1ccco1)c1c(N)n(CC(C)C)c(=O)[nH]c1=O | inactive
Cc1ccc(Nc2nc(N3CCOCC3)nc(N3CCOCC3)n2)cc1Cl | inactive
CCc1ccc(N(C(=O)c2csnn2)C(C(=O)NC2CCCCC2)c2ccncc2)cc1 (stereo not drawn) | inactive
Cn1c(SCC(=O)N2CCCC2)nnc1-c1cccs1 | inactive
Cc1cc2c(c(=O)n1C)C(C(C)C)C(C#N)=C(N)O2 (stereo not drawn) | inactive
COc1ccc(-c2cc(C(=O)N/N=C/c3cccnc3)c3ccccc3n2)c(OC)c1 | inactive
COc1ccc(C2C(C#N)=C(/N=C/N3CCOCC3)OC3=C2C(=O)CC(C)(C)C3)cc1OC (stereo not drawn) | inactive
Cc1ccc(C)c(Cn2nnc3c(=O)[nH]c(C(=O)Nc4ccc(F)cc4)nc32)c1 | 7.87 (active)
CC(C)OCCCNC(=O)CN1C(=O)/C(=C/c2ccccc2F)Oc2ccccc21 | inactive
COc1cc(/C=C2\SC(=O)NC2=O)ccc1OCc1ccc(Cl)nc1 | inactive
CC(C)c1ccc(/C=C2\NC(=O)NC2=O)cc1 | inactive
CCn1c(O)c2ccc(C(=O)N=NC(=O)c3cccnc3)cc2c1O | inactive
CCCCN1C(=O)C(C)=C(C)C1OCCc1ccc(OC)c(OC)c1 (stereo not drawn) | inactive
Cc1nn(-c2ccccc2)c2c1C(c1ccc(F)cc1)C(C#N)=C(N)O2 (stereo not drawn) | inactive
O=C(CNC(=O)[C@@H]1Cc2ccccc2CN1)NC1CCCCC1 | inactive
O=C(O)CCCCCCCCc1cn(CN2C(=O)c3ccccc3C2=O)nn1 | inactive
CCCCCCCNC(=O)C1(CC2CC(c3cccc(Br)c3)=NO2)CCN(C(=O)c2cc(OCC)c(OCC)c(OCC)c2)CC1 (stereo not drawn) | inactive

SMILES | B-score
Cc1cccc(N2C(=O)c3ccc(C(=O)Nc4cccc(C(=O)O)c4)cc3C2=O)c1 | inactive
CC1=NN(c2ccc(Cl)c(C(=O)O)c2)C(=O)/C1=C/c1ccc(-c2ccccc2[N+](=O)[O-])o1 | inactive
COc1ccc(CN(C(=O)CSc2nnc(-c3ccc(OC)c(OC)c3)o2)c2ccc(F)cc2)cc1 | inactive
COc1ccc(C(=O)/C=C/c2cccnc2)c(OC)c1 | inactive
CCCCN(CCCC)CC(O)Cn1c2ccccc2c(=O)c2ccccc21 (stereo not drawn) | inactive
COc1ccc(C(F)(F)F)cc1N/C=C\c1nnnn1-c1ccc(C)cc1 | inactive
COc1cc(/C=N/O)cc(Br)c1OCc1cccc(Cl)c1 | inactive
Cc1ccc(/C=C2\CCn3c2nc2cc(C(=O)O)ccc2c3=O)c(C)c1 | 6.23 (active)
CC(C)c1cc(C(=O)N/N=C/C(Br)=C/c2ccccc2)n[nH]1 | inactive
Cc1noc(C)c1S(=O)(=O)Nc1cc(C(F)(F)F)ccc1N1CCOCC1 | inactive
Cc1ccc(C)c2c1cc(C)c1nnc(SCC(=O)Nc3cccc(C(=O)O)c3)n12 | inactive
Oc1ccc(-c2[nH]ncc2-c2nc3ccccc3s2)c(O)c1 | 5.08 (active)
O=S(=O)(Nc1ccc2[nH]ncc2c1)c1ccccc1Cl | inactive
COc1ccc(C(C[N+](=O)[O-])n2nc(C)cc2C)cc1 (stereo not drawn) | 5.35 (active)
O=C(CSc1ncn[nH]1)N/N=C/c1ccc(F)cc1 | inactive
Cc1nn(Cc2ccccc2)c2c1C(c1ccccc1)C(C#N)=C(N)O2 (stereo not drawn) | inactive
N#C/C(=C\C1=C(N2CCOCC2)C(=C\c2ccccc2)/CC1)C(=O)Nc1ccccc1F | inactive
CCc1ccc2oc(-c3ccc(N)cc3)nc2c1 | 10.6 (active)
Cc1ccccc1OC(=O)Cn1c(C(F)(F)F)nc2ccccc21 | inactive
COc1ccc(CC(NC(C)=O)C(=O)NC2CCN(C(=O)Nc3ccc(C#N)cc3)CC2)cc1OC (stereo not drawn) | inactive
COc1cccc(N2CC(C(=O)NCc3n[nH]c(=O)c4ccccc34)CC2=O)c1 (stereo not drawn) | inactive
Cc1cc(=O)oc2cc(OC(C)C(=O)Nc3ccc(N4CCOCC4)cc3)ccc12 (stereo not drawn) | inactive
